Laboratory results as given in publication PMC7819943, “Rice protein-binding microarrays: a tool to detect cis-acting elements near promoter regions in rice”.
The full ranking holds about 39,000 sequences; the median of “fluorescence intensity (a.u.)” is about 4,300, and the highest 2% start at about 39,000. Shown is part of a subset that was picked to be rich in the highest values.

Biological target: T1, OsSMF1 (Oryza sativa, UniProt Q6ZLB0 1-436)
T1 sequence: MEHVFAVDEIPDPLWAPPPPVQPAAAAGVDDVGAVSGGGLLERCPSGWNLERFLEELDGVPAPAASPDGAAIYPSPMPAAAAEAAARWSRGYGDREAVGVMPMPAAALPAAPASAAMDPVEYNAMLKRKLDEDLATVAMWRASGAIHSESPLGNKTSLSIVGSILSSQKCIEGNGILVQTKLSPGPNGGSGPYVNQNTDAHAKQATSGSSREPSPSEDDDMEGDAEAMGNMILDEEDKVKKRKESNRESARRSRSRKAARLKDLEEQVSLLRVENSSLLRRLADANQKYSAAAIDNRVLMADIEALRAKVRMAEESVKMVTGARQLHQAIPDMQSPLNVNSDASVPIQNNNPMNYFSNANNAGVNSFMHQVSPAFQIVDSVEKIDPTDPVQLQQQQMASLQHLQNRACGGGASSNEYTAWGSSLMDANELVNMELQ
Experiment: protein-binding microarray (RPBM); PBS, 2% BSA, 51.3 ng/ul salmon testes DNA, 50 uM zinc acetate, 200 nM TF, 25 C, 1 h; high values mean tight binding
Conditions: protein: recombinant; tags: N-terminal polyhistidine and DsRed monomer fusion (pET32a); chain copies: 2; label: CyDye5-dUTP incorporated in the synthesized complementary strand; 3' TTTTT single-stranded linker to array surface; dsDNA, one strand shown
Outline: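 Transcription factors were made in E. coli BL21-CodonPlus as N-terminal fusions to a polyhistidine tag and DsRed, then purified on Ni–NTA. After primer extension with Cy5-dUTP and blocking with 2% BSA, a custom Agilent array was exposed for 1 h at 25 °C to 200 nM protein in PBS, 2% BSA, salmon testes DNA and 50 µM zinc acetate. Washed arrays were scanned on an Axon 4000B, and the binding signal is per-feature fluorescence intensity in arbitrary units.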

Sequence	binding signal
CCGTTACATTGTTCCAATTTTAATTAAACTTCCAATTTTACGGAGTCACCTAGTGCAG	30600 fluorescence intensity (a.u.)
AATGAAATTAAACACACCCAACAAAATAAAAGACCAAACCCGGAGTCACCTAGTGCAG	3140 fluorescence intensity (a.u.)
CAAGGGAGCTGGTAACACTCATCATTTCCGTTCTTCAAATCGGAGTCACCTAGTGCAG	3250 fluorescence intensity (a.u.)
GTGGCATTGACGTGGCGCTTACGTGTCAATTCTACTCCGGCGGAGTCACCTAGTGCAG	44200 fluorescence intensity (a.u.)
GGCGTTCTGCCGCCTGGCGCCGCTCGTCACGTACGAGGACCGGAGTCACCTAGTGCAG	3350 fluorescence intensity (a.u.)
ATGAATGACCCTGCGACAACAAACCACATCATATCATGCGCGGAGTCACCTAGTGCAG	3740 fluorescence intensity (a.u.)
GCATGTAGCTATGCAGCCATCCACGTCACTCCTTGCGTACCGGAGTCACCTAGTGCAG	31800 fluorescence intensity (a.u.)
ATCTTTAGTCCCGGATTGGTAGTTCCGGTTTGAAAACCGGCGGAGTCACCTAGTGCAG	3760 fluorescence intensity (a.u.)
ACCACCCGAGACGCGACGTGGCGGCGGGCATGCAGCACCCCGGAGTCACCTAGTGCAG	5050 fluorescence intensity (a.u.)
CTTTTCCCCGACTAAACACACCCATACTGTCAAAAGGTAACGGAGTCACCTAGTGCAG	26800 fluorescence intensity (a.u.)
CTAGACGCCGGCGACGACGAGGGTGGTTGGGTTGTGGATACGGAGTCACCTAGTGCAG	3740 fluorescence intensity (a.u.)
CTCTAAATTTGTGCAGATGTGTCACCTAGATCCCTGAACTCGGAGTCACCTAGTGCAG	4340 fluorescence intensity (a.u.)
GTGTAGTTGGAGCGCGCGGTGGAAGATGAACAAGCTCAGCCGGAGTCACCTAGTGCAG	41200 fluorescence intensity (a.u.)
TGCGATTGATTCGGTATTAGAGCCTGCATACGTGTCATCTCGGAGTCACCTAGTGCAG	22100 fluorescence intensity (a.u.)
TTTCCGCTATCGCGGTGCGCGCGGAAGGCCCCGCTGCGGCCGGAGTCACCTAGTGCAG	39200 fluorescence intensity (a.u.)
AAGTTATAACCCACTACATACAAAGATACCACGTCATCATCGGAGTCACCTAGTGCAG	15900 fluorescence intensity (a.u.)
GTTCGCGGGCCGCGAACGTCCACGTACTAGACGCCCCTCACGGAGTCACCTAGTGCAG	4050 fluorescence intensity (a.u.)
CTCATTTGAACACATGTACACTACTAATCCTCGTTCTGGACGGAGTCACCTAGTGCAG	39200 fluorescence intensity (a.u.)
AGTGCCACTTAAGCGCCACATCAACGCCACATGGAAAGAACGGAGTCACCTAGTGCAG	4210 fluorescence intensity (a.u.)
GAAACGATGGTTTGAGTACTGACTTGGCAATGCTGGTCATCGGAGTCACCTAGTGCAG	6280 fluorescence intensity (a.u.)
CATGTACACACCCACAGTCATCTGCTCATGTTTTCACGGTCGGAGTCACCTAGTGCAG	3630 fluorescence intensity (a.u.)

Sequence	binding signal
TCTCCATAAGAGCACCCACCAACTCAGCCTCTCCTCCCATCGGAGTCACCTAGTGCAG	3340 fluorescence intensity (a.u.)
TTGTTCCTTTACAGTTTACAGTCATCTCTATTGTAGTATTCGGAGTCACCTAGTGCAG	4220 fluorescence intensity (a.u.)
AACATCATATATTGATGATTATTTGCTGCATAAGGAGATGCGGAGTCACCTAGTGCAG	4070 fluorescence intensity (a.u.)
TGGTGATATCAATAGGATTGGAAGAGATTTGTCAGCCTATCGGAGTCACCTAGTGCAG	3450 fluorescence intensity (a.u.)
CATATAACAAGTGACTGGCACACAAACCCACAATGAAGTGCGGAGTCACCTAGTGCAG	43500 fluorescence intensity (a.u.)
ATTGCTTTATATGGTTATTTAAGTTTATTTTGCATCCCTACGGAGTCACCTAGTGCAG	22600 fluorescence intensity (a.u.)
TTGAACCCCGTGTACATCAACAAACCACGTGTCCATCAAGCGGAGTCACCTAGTGCAG	6220 fluorescence intensity (a.u.)
AATATCATCCGTGTCACTACCTAGCTCCTGCATGCTCTGCCGGAGTCACCTAGTGCAG	4560 fluorescence intensity (a.u.)
TTGCCGTATCGGCTCGCCTGAAAGCGTGTCATTAGCATGACGGAGTCACCTAGTGCAG	3950 fluorescence intensity (a.u.)
CGTGCATCCGCTTGTGCTGCCACTTCGACAGCCCGCCCGGCGGAGTCACCTAGTGCAG	3570 fluorescence intensity (a.u.)
GAGGAAGAACCTTACGCTCAAACGAAACGGAACCAGTAGGCGGAGTCACCTAGTGCAG	55100 fluorescence intensity (a.u.)
TCCCTTGTCGACACATGCGTGTCAGCTCCAGGTTTATAACCGGAGTCACCTAGTGCAG	6370 fluorescence intensity (a.u.)
GTACTCCGTACTAGTAGTGGCACTCAATGTTCGGTATCTGCGGAGTCACCTAGTGCAG	50200 fluorescence intensity (a.u.)
TGTTTAATAATAAATTTAGTAACATCAATTTTACATGATTCGGAGTCACCTAGTGCAG	46100 fluorescence intensity (a.u.)
CATGCTATGTGCTCAAAGGGCAACGGTCGACGTGTGCCTTCGGAGTCACCTAGTGCAG	4110 fluorescence intensity (a.u.)
AAGCTAACTTGTGTTGCCTACACAAGTACTAAAATGGCATCGGAGTCACCTAGTGCAG	63600 fluorescence intensity (a.u.)
TTAGTTTTATATAAAATGTGTCACATGATAATAGTAGTACCGGAGTCACCTAGTGCAG	3870 fluorescence intensity (a.u.)
GAGCTCCACCTCCTCGCGTGCCCACGCCATCCATGGCTTCCGGAGTCACCTAGTGCAG	4500 fluorescence intensity (a.u.)
ACGTTTACTCCCAGTACACACAAGACACTACTAGCTTAGACGGAGTCACCTAGTGCAG	3420 fluorescence intensity (a.u.)
GATCACTGTACTGTACAGAGGCTAGCTCTAGCTAGGTAGCCGGAGTCACCTAGTGCAG	26000 fluorescence intensity (a.u.)
GATATATATACGCGTTCATCAGCGTACGTTCTTATAGCTACGGAGTCACCTAGTGCAG	40100 fluorescence intensity (a.u.)

Sequence	binding signal
TTCTGTAACTTTTCCAACTCACCTTCCTCGCTTCCCACGCCGGAGTCACCTAGTGCAG	4820 fluorescence intensity (a.u.)
TGGTGCTGTGGTGGTGGTGGTCATGGACTCATTGGGCATGCGGAGTCACCTAGTGCAG	3180 fluorescence intensity (a.u.)
TGATTAAAGTATTCTTATTTCTCTTTTGAGCAATATCTAACGGAGTCACCTAGTGCAG	21900 fluorescence intensity (a.u.)
CGTGACGCGCAGCTCCCTGCAGCCGACCTGGCCACCCACACGGAGTCACCTAGTGCAG	3500 fluorescence intensity (a.u.)
ATGTTTTCTAGACTAATATACTATTAATCTATCTTTTATCCGGAGTCACCTAGTGCAG	36400 fluorescence intensity (a.u.)
ATGACGATGGTTAATCCAAATAACATATTGGCCCGGGTTCCGGAGTCACCTAGTGCAG	49900 fluorescence intensity (a.u.)
GCGCTGCCACGAGTGCCCGCGTCATCCCGTCCCCTCGCACCGGAGTCACCTAGTGCAG	6120 fluorescence intensity (a.u.)
AACCTCCATCTCCCGCCCAGTGCCGCCGCGCCACGTCACCCGGAGTCACCTAGTGCAG	39100 fluorescence intensity (a.u.)
CTGGACACCTCACGAAGTCTCAAACTGCTGTTTGTTCTCACGGAGTCACCTAGTGCAG	4230 fluorescence intensity (a.u.)
TAAACTCTTTCTGTGAGTCAGCACAATAGCCCATCGTGCCCGGAGTCACCTAGTGCAG	18700 fluorescence intensity (a.u.)
CCACAAACATGCAAGACCAAATTCAACTTCTACAAGTTGTCGGAGTCACCTAGTGCAG	13900 fluorescence intensity (a.u.)
CCACCTAACACTAATCAACCAGTCAACCACCACATCTTCCCGGAGTCACCTAGTGCAG	3820 fluorescence intensity (a.u.)
ATTTTCATGCTTAGATGTAGTAACTACACCAACATTACATCGGAGTCACCTAGTGCAG	3310 fluorescence intensity (a.u.)
GGGCCCCGCAGGCGCAGGCGCAGCGGTACGCCGTCGTCGGCGGAGTCACCTAGTGCAG	54200 fluorescence intensity (a.u.)
ATGAAATGGACCTCAAGATCGAGTCATGACAAGACAACGGCGGAGTCACCTAGTGCAG	4150 fluorescence intensity (a.u.)
TTTAGCTCTCGTCGATGTGGTGTTTGTTGGGTTTTCCCTTCGGAGTCACCTAGTGCAG	3670 fluorescence intensity (a.u.)
CAACACCCAACCCCAATTGGTCGCGGTGGGTCGGACGGACCGGAGTCACCTAGTGCAG	34900 fluorescence intensity (a.u.)
TATGACTAATCATGGACTAATTAGGCTCAAAAGATTCGTCCGGAGTCACCTAGTGCAG	33200 fluorescence intensity (a.u.)
AGCAGGAGAAGGGACCGAGAGAAGAGTCGCAGAGAGAGAGCGGAGTCACCTAGTGCAG	3660 fluorescence intensity (a.u.)
